The values below come from PubChem BioAssay (NCATS).

Structures are written as SMILES. Inconclusive results are not listed. Active and inactive are the calls of the source. Calls come from the whole dose curve; as a rule, active = well fitted inhibition curve with a large enough effect; inconclusive = small, poorly fitted or top-dose-only effect; inactive = flat fitted curve, though single readings scatter.

Assay in all cases: qHTS profiling for inhibitors of Plasmodium falciparum proliferation (AID 504749); note: nearly all actives have a fitted effect of over 60% in size
Holding throughout (conditions): P. falciparum in erythrocytes, SYBR Green DNA, 72 h; series mostly up to 28.7 µM

One experiment deals with CP269. The procedure, abridged:
(§1)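 P. falciparum-infected erythrocytes (0.3% parasitemia, 2.5% hematocrit) incubated with compound 72 h at 37 C, 5% CO2. Parasite DNA detected by SYBR Green after lysis, overnight at room temperature; normalised to 0.29 uM artemisinin and DMSO.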

The next experiment deals with CP286. The procedure, abridged:
as §1

In a further experiment the test system is CP291. The procedure, abridged: as §1
For the next experiment, the system named is CP297. In short, it runs like this: as §1
The test system of the next experiment is CP305. In short, it runs like this:
as §1

Another experiment concerns CP315. The procedure, abridged: as §1
The test system of the next experiment is CP325. The procedure, abridged:
as §1

A further experiment concerns CP329. The procedure, abridged:
as §1

The test system of the next experiment is CP335. The procedure, abridged:
as §1

For a further experiment, the system named is DFO2036. In short, it runs like this: as §1
For a further experiment, the system named is DIV14. In short, it runs like this: as §1
The next experiment concerns DIV17. In short, it runs like this: as §1
In another experiment the test system is DIV30. The procedure, abridged:
as §1

Another experiment deals with Dd2. In short, it runs like this: as §1
In a further experiment the test system is ECU. In short, it runs like this: as §1
For the next experiment, the system named is FAB9. In short, it runs like this: as §1
The subject of another experiment is GB4. The procedure, abridged: as §1
A further experiment relates to HB3. In short, it runs like this: as §1
A further experiment concerns ICS. The procedure, abridged: as §1
Another experiment relates to JCK. In short, it runs like this:
as §1
Potency is the fitted concentration of half-maximal effect.

With `NCCc1ccc(O)c(O)c1`, the Potency result with CP269, in the experiment with CP286, in the experiment on CP291, with CP297, with CP305 and in the experiment with CP315 was “inactive” throughout. For the same molecule, the Potency entry in the experiment with CP325, with CP335, in the experiment with DFO2036, with DIV14, with DIV17 and in the experiment with DIV30 was “inactive” throughout. Also, the Potency result with Dd2, in the experiment with ECU, in the experiment with FAB9, with GB4, in the experiment with HB3 and in the experiment with ICS was “inactive” each time. Besides, in the experiment with JCK, the Potency result was “inactive”. For the same molecule, the molecule was called inactive in the experiment with CP329.
For the molecule `CC(=O)Oc1ccccc1C(=O)O`, the Potency result in the experiment on CP269, with CP286, in the experiment with CP291, in the experiment on CP297, in the experiment with CP305 and in the experiment with CP315 was “inactive” in each case. For the same molecule, the Potency entry with CP325, in the experiment on CP335, in the experiment with DFO2036, with DIV14, in the experiment with DIV17 and in the experiment with DIV30 was “inactive” throughout. Moreover, the Potency entry in the experiment on Dd2, in the experiment with ECU, in the experiment on FAB9, with GB4, in the experiment with HB3 and in the experiment on ICS was “inactive” each time. The Potency entry in the experiment on JCK is “inactive”. Moreover, the call in the experiment with CP329 was inactive.
In the case of `Cc1cn[nH]c1`, the Potency result in the experiment with CP269, in the experiment with CP286, with CP291, with CP297, with CP305 and in the experiment with CP315 was “inactive” in each case. The Potency result in the experiment on CP325, with CP335, in the experiment with DFO2036, with DIV14, in the experiment with DIV17 and in the experiment with DIV30 was “inactive” in each case. Moreover, the Potency result in the experiment with Dd2, in the experiment on ECU, with FAB9, with GB4, with HB3 and with ICS was “inactive” throughout. The Potency result in the experiment on JCK is “inactive”. Also, the outcome in the experiment on CP329 was inactive.
For the molecule `NC(=O)c1cnccn1`, the Potency result in the experiment on CP269, in the experiment on CP286, in the experiment on CP291, with CP297, with CP305 and in the experiment with CP315 was “inactive” throughout. In addition, the Potency entry with CP325, in the experiment on CP335, in the experiment on DFO2036, in the experiment with DIV14, in the experiment on DIV17 and with DIV30 was “inactive” throughout. Further, the Potency result in the experiment on Dd2, with ECU, in the experiment on FAB9, in the experiment on GB4, in the experiment on HB3 and in the experiment on ICS was “inactive” each time. Further, in the experiment with JCK, the Potency result is “inactive”. Also, the result with CP329 was inactive.
With `Cc1[nH]c(=O)c(C#N)cc1-c1ccc2nccn2c1`, the Potency entry with CP269, in the experiment with CP286, in the experiment with CP291, in the experiment with CP297, in the experiment with CP305 and in the experiment with CP315 was “inactive” throughout. In addition, the Potency result in the experiment on CP325, with CP335, with DFO2036, in the experiment on DIV14, in the experiment with DIV17 and with DIV30 was “inactive” each time. The Potency entry in the experiment on Dd2, in the experiment with ECU, in the experiment with FAB9, in the experiment on GB4, in the experiment on HB3 and in the experiment with ICS was “inactive” throughout. The Potency entry with JCK was “inactive”. Besides, in the experiment on CP329, the result was inactive.
In the case of `Clc1cccc(Cl)c1NC1=NCCN1`, the Potency result in the experiment with CP269, in the experiment with CP286, in the experiment on CP291, in the experiment on CP297, with CP305 and in the experiment with CP315 was “inactive” each time. Besides, the Potency entry in the experiment with CP325, in the experiment on CP335, in the experiment on DFO2036, with DIV14, in the experiment with DIV17 and in the experiment with DIV30 was “inactive” in each case. Further, the Potency entry with Dd2, in the experiment on ECU, in the experiment on FAB9, in the experiment with GB4, with HB3 and with ICS was “inactive” throughout. For the same molecule, the Potency entry in the experiment on JCK is “inactive”. Moreover, the result in the experiment on CP329 was inactive.
As for `Cc1ccc(N(CC2=NCCN2)c2cccc(O)c2)cc1`, the Potency result in the experiment on CP269, with CP286, in the experiment on CP291, with CP297, with CP305 and in the experiment with CP315 was “inactive” each time. Also, the Potency result with CP325, in the experiment on CP335, in the experiment on DFO2036, with DIV14, with DIV17 and in the experiment with DIV30 was “inactive” each time. Besides, the Potency result in the experiment on Dd2, in the experiment on ECU, with FAB9, in the experiment on GB4, in the experiment with HB3 and in the experiment on ICS was “inactive” each time. Further, in the experiment on JCK, the Potency entry was “inactive”. Further, the molecule was called inactive with CP329.
Regarding `Nc1ccc(S(=O)(=O)Nc2ccnn2-c2ccccc2)cc1`, the Potency result with CP269, with CP286, with CP291, with CP297, in the experiment on CP305 and in the experiment on CP315 was “inactive” in each case. Also, the Potency result with CP325, with CP335, in the experiment on DFO2036, with DIV14, in the experiment on DIV17 and in the experiment on DIV30 was “inactive” each time. Also, the Potency result in the experiment with Dd2, in the experiment on ECU, in the experiment on FAB9, in the experiment on GB4, in the experiment with HB3 and with ICS was “inactive” in each case. Moreover, the Potency result with JCK is “inactive”. In addition, in the experiment with CP329, the molecule was classed as inactive.
`Cn1cnc([N+](=O)[O-])c1Sc1ncnc2nc[nH]c12`: the Potency entry in the experiment on CP269, in the experiment with CP286, in the experiment with CP291, in the experiment on CP297, in the experiment on CP305 and with CP315 was “inactive” in each case. The Potency result with CP325, in the experiment with CP335, in the experiment with DFO2036, in the experiment on DIV14, in the experiment with DIV30 and with Dd2 was “inactive” in each case. For the same molecule, the Potency result with FAB9, in the experiment with HB3 and with JCK was “inactive” in each case. Besides, the molecule was classed as inactive in the experiment with CP329. Besides, the Potency with ECU is 8.91 µM (active).
Turning to `N#Cc1ccc(C(c2ccc(C#N)cc2)n2cncn2)cc1`, the Potency result in the experiment on CP269, in the experiment on CP286, in the experiment with CP291, in the experiment on CP297, in the experiment with CP305 and in the experiment on CP315 was “inactive” in each case. In addition, the Potency result with CP325, in the experiment with CP335, with DFO2036, in the experiment on DIV14, in the experiment with DIV17 and in the experiment with DIV30 was “inactive” in each case. Also, the Potency result in the experiment with Dd2, in the experiment with ECU, in the experiment with FAB9, in the experiment on GB4, in the experiment with HB3 and with ICS was “inactive” throughout. Further, the Potency entry in the experiment with JCK was “inactive”. Besides, the molecule was classed as inactive with CP329.
